# Source: PubChem (National Center for Advancing Translational Sciences (NCATS))
# MARV entry inh: Marburg virus entry inhibition. Marburg virus pseudotyped entry inhibition, cell reporter. Potency, µM (doses to about 37.8 µM), usual class: inhibitors. 1.8% of 300,000 active; calls by dose curve; tested in HEK293 cells
# Pf growth 96h: P. falciparum growth inhibition at 96 hours. Potency, µM (top dose mostly 28.7 µM), most hits filed as inhibitors. AID 504834. 6.9% of 320,000 active. P. falciparum luciferase reporter growth, 96 h
#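 Delayed-death screen, second-generation endpoint: infected erythrocytes, 2% hematocrit, 0.05% parasitemia final; 96 hours at 37 C, 5% CO2; luciferase detection reagent; luminescence decrease equals reduced growth.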
# HCV inh: HCV inhibition; Huh7.5.1 HCVcc-Cre infection, luciferase reporter, 44 h; Potency, µM (top dose mostly 41.8 µM), actives largely listed as inhibitors; 3.4% of 340,000 active; AID 651820
#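 Antiviral activity was scored by luciferase reporter output from cells infected with HCVcc-Cre (~0.5 moi) in presence of compound, 44 h infection period, cells seeded 1,000/well 4 h prior.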
# HCMV inh: inhibitors of human cytomegalovirus; AID 1259415; HFF cells, HCMV-luciferase reporter, 72 h; stronger effect = lower value; 4.5% of 410,000 active; activity change, negative = inhibition, % at 57.5 µM; in the data active = activity change below about -60%; inconclusive = no clear call, values can overlap the other calls; inactive = above about -39%
#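 HFF cells seeded 16 h at 37C, treated with compounds, infected with luciferase-reporter HCMV at MOI 1 PFU/cell; luciferase read at 72 h post infection, normalized to buffer-only and Salinomycin controls.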
# Pf growth 48h: inhibits P. falciparum growth in the first generation, 48 h; Potency, µM (highest dose often 28.7 µM), actives largely listed as inhibitors; P. falciparum luciferase growth in erythrocytes, 48 h; 5.9% of 310,000 active; AID 504832
#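 First compound was added to culture medium, then infected red cells at 0.1% parasitemia and 2% hematocrit (final). After incubation at 37 C under 5% CO2, luciferase detection reagent was dispensed and light output recorded.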
# LASV entry inh: Lassa virus entry inhibition; Potency, µM (top dose mostly 37.9 µM), actives largely listed as inhibitors; AID 540256; 1.2% of 300,000 active; Lassa virus pseudotype entry inhibition, cell reporter; calls by dose curve; tested in HEK293 cells; also: nearly all actives have a fitted effect of over 50% in size
# A number is an active result; – = inactive; ? = inconclusive; · = not tested or not shown; + = active, no number; [ ] = dose if it differs, or a comment. Hits are enriched below; roughly 14% of the tested compounds scored in any of these assays. Unless noted, calls follow the shape of the dose curve; as a rule, active = well fitted inhibition curve with a large enough effect; inconclusive = small, poorly fitted or top-dose-only effect, or another doubt; inactive = no such curve, though single readings can be large or run the other way.
SMILES,MARV entry inh,Pf growth 96h,HCV inh,HCMV inh,Pf growth 48h,LASV entry inh
O=c1[nH]c2cc3c(cc2cc1CN(CC1CCCO1)S(=O)(=O)c1ccc(Cl)cc1)OCCO3 (stereo not drawn),–,11.7µM,–,–,–,–
CCc1cccc(-n2nnc(S(=O)(=O)c3ccc(OC)cc3)c2C)c1,?,·,·,–,·,?
Cc1cccc2sc(NC(=O)C3CC3)nc12,?,–,–,–,–,–
CC1(C(=O)Nc2ccc3c(c2)OCO3)CCN1C(=O)c1ccco1 (stereo not drawn),·,·,·,–,·,·
Cc1c(NS(=O)(=O)c2ccc3c(c2)NC(=O)CC(=O)N3)cccc1[N+](=O)[O-],·,15µM,–,–,–,·
Cc1ccc(NC(=O)Cc2ccc(-n3c(C)nc4cccnc43)cc2)cc1C,·,·,·,+,·,?
CCc1ccc(/C=C2\SC(=S)N(CCCC(=O)N3CCCC3)C2=O)cc1,·,·,·,-99,·,·
COC(=O)[C@@H]1ON2OCC(C)=C3CCCC[C@@]32[C@H]1C(=O)OC,·,·,·,–,·,·
Cc1nc2ncnn2c(C)c1CCC(=O)NCc1ccccc1Cl,–,·,·,–,·,–
OC(c1ccc(Cl)cc1)c1ncc(-c2ccccc2Cl)[nH]1 (stereo not drawn),·,·,·,–,·,·
Oc1cccc(/C=N/Nc2cccc3cccnc23)c1,?,–,?,–,–,?
C=CCOc1ccc(/C=N/Nc2ccccn2)cc1OC,?,–,14µM,–,–,–
N=c1n(CCN2CCCCC2)c2ccccc2n1CC(O)COc1ccc(Cl)cc1Cl (stereo not drawn),5.62µM,·,·,-99.0,·,?
CCCCNC(=O)CC1Nc2ccccc2NC1=O (stereo not drawn),–,–,–,–,–,·
CCOc1ccc(-c2oc3ccccc3c(=O)c2O)cc1OCC,–,·,·,-65,·,?
NC(=O)C1CC2(NC(=O)NC2=O)c2cc(F)ccc2O1 (stereo not drawn),·,–,·,·,–,·
COc1ccc2nc(C)cc(N/N=C/c3ccc(F)cc3)c2c1,?,–,?,–,?,?
CCc1ccccc1N=C1S/C(=C/c2ccccc2OCC(=O)N2CCOCC2)C(=O)N1C,–,?,?,–,?,14.6µM
CCC(=O)N(CCCN(C)C)c1nc(-c2cc(OC)ccc2OC)cs1,?,?,5.6µM,–,–,–
COc1cc(/C=N/Nc2ccccn2)cc(OC)c1O,?,–,?,–,–,7.9µM
COC(=O)c1cn(NC(=O)c2ccc(OC)c([N+](=O)[O-])c2)c(=O)c2ccccc12,–,?,–,?,–,?
CCOc1ccc2nc(NC(=O)c3cc(=O)c4ccc(C)cc4o3)sc2c1,?,·,·,–,·,–
N#Cc1ccc(CN2CCN(C(=O)CNC(=O)Cc3cccc4ccccc34)CC2)cc1,?,–,?,-68,?,?
CCOc1ccccc1Nc1nnc(SC(C)C(=O)Nc2nc(-c3ccccc3)cs2)s1 (stereo not drawn),3.5µM,?,?,–,?,6.3µM
CCOC(=O)c1ccc(N2C(=O)CC(SCC(N)C(=O)OCC)C2=O)cc1 (stereo not drawn),–,–,–,–,10.4µM,–
SMILES,MARV entry inh,Pf growth 96h,HCV inh,HCMV inh,Pf growth 48h,LASV entry inh
Cc1cccc(C)c1NC(=O)CN1CCN(C(=O)CNC(=O)Cc2cccc3ccccc23)CC1,·,·,·,–,·,·
Oc1ccc(CN2CCCc3ccccc32)c2cccnc12,?,–,10µM,·,13µM,4.5µM
O=C(Nc1nnc([C@H]2C[C@H](O)[C@@H](CO)O2)s1)Nc1ccc(F)cc1F,·,·,·,–,·,·
CCN(CC)C(=O)Oc1cc2c(-c3cc4cccc(OC)c4o3)cc(=O)oc2cc1C,–,10.4µM,6.31µM,–,10.4µM,?
COc1ccc(OCC(O)CN2CCCCC2)cc1 (stereo not drawn),·,–,–,?,·,·
COc1cc(-c2cc(N)n(S(=O)(=O)c3ccc(F)cc3)n2)cc(OC)c1OC,·,–,?,–,·,·
O=C(CCS(=O)(=O)c1nc(-c2cccs2)cc(C(F)(F)F)n1)Nc1cc(Br)ccc1O,?,·,·,-100,·,?
CCOC(=O)N1CCC2(CC1)OC(=O)C(C)=C2C(=O)NCc1ccc(C)cc1,·,·,·,–,·,–
CC(=O)Nc1ccc(N(CC(O)Cn2c3ccccc3c3ccccc32)S(=O)(=O)c2ccc(C)cc2)cc1 (stereo not drawn),?,–,?,–,9.3µM,11µM
C=CCN(c1ccc(C(=O)NCCCn2ccnc2)cc1)S(C)(=O)=O,–,9.28µM,–,–,–,–
CN(C)/C=N/c1ncc(C(=O)c2ccc(-c3ccccc3)cc2)s1,?,–,11µM,?,–,?
CCOc1ccccc1NC(=O)Cn1c(=O)n(CCCC(=O)NCCc2ccc(C)cc2)c(=O)c2ccccc21,–,·,·,–,·,–
CC(C)C(=O)NCc1cc(-c2ccccc2)no1,–,5.2µM,–,–,–[5.75 µM],–
Cc1nc2ccccn2c1C(=O)N/N=C/c1ccccc1,·,–,–,–,–,·
C#CCOc1ccc(CNC[C@H]2O[C@@H](n3ccc(=O)[nH]c3=O)[C@H](O)[C@@H]2O)cc1,·,·,·,–,·,·
CCC(=O)NC(c1cccs1)c1cc([N+](=O)[O-])c2cccnc2c1O (stereo not drawn),?,–,?,-80.8,?,?
COc1ccc(CN(C)C(=O)c2ccc(OCC(=O)N3CCOCC3)c(OC)c2)cc1,?,?,–,–,–,–
Cn1cnc([N+](=O)[O-])c1Sc1nnc(-c2ccccc2)c(-c2ccccc2)n1,·,·,·,–,·,·
O=C(C1CCCN1S(=O)(=O)c1ccc(Cl)cc1)N1CCCCC1 (stereo not drawn),–,–,·,–,–,–
Cc1ccc(C)c(N2CCN(C(=O)C3CCCN(S(=O)(=O)c4c(C)noc4C)C3)CC2)c1 (stereo not drawn),–,–,11µM,–,12µM,·
O=c1c2c3c(sc2nc2n1CCC2)CCC3,–,0.33µM,–,–,–,–
Cc1ccc(-c2nc3c4ccccc4ccn3c2Cc2cccc(F)c2)cc1,·,·,·,–,·,·
S=C1NC2=C(CCC/C2=C\c2ccccc2)C(c2ccccc2)N1 (stereo not drawn),?,?,?,?,–,–
Cc1noc(C)c1S(=O)(=O)N1CCN(c2ccccc2)CC1,·,?,–,–,·,·
COC(=O)c1ccc(C)c(NC(=O)c2c(-c3ccccc3)noc2C)c1,–,–,–,–,–,–
CCC(CO)Oc1cc(NCc2ccccn2)c2ncn(C(C)C)c2c1 (stereo not drawn),·,·,–,–,·,·
CC(C)NC(=O)C1(C)CSCC(=O)N1CCCn1ccnc1 (stereo not drawn),·,·,·,–,·,·
CCN1C(=NCc2cc(OC)c(OC)c(OC)c2)N[C@@H](c2ccccc2)C(C(=O)OC)=C1C,·,4.7µM,–,·,–,·
O=C(O)CCCCCN1C(=O)C(O)=C(C(=O)/C=C/c2ccccc2)C1c1ccccc1[N+](=O)[O-] (stereo not drawn),–,9.28µM,–,–,–,–
CCN(CCCc1ccccc1)CCCc1ccccc1,5.8µM,?,–[8.37 µM],–,?,?
